The structures appear in SMILES notation. Records with an inconclusive call do not appear. Unmarked numbers belong to inactive results. Active and inactive are the calls of the source. Calls follow the shape of the full dose curve.
% is scaled to controls: 0 for no effect and ±100 for the full control effect; potency is read from the fitted curve at half-maximal effect.

The experiment in a line: qHTS assay to identify small molecule antagonists of the sonic hedgehog signaling (Shh) pathway (AID 1259369). Also: nearly all actives have a fitted effect of over 45% in size. The note with it: NIH/3T3 Gli1-Luc reporter, Shh antagonist, luminescence 24 h; series mostly up to 92.4 µM; activity change, negative = inhibition: at the top concentration. From the text:
U.S. Tox21 Program National Center for Advancing Translational Sciences [NCATS] NIH Chemical Genomics Center [NCGC] U.S. Environmental Protection Agency [EPA] National Institutes of Environmental Health Sciences [NIEHS] National Toxicology Program [NTP] U.S. Food and Drug Administration [FDA] Tox21 Assay Overview: The sonic hedgehog (Shh) pathway is essential for normal embryonic development. Dysregulation of the Shh pathway can cause severe developmental defects in organs. Therefore chemicals that interfere with the pathway are potential developmental toxicants. A cell line designated 3T3Gli1-Luc (DMB/OARSA/CFSAN/FDA, Laurel, MD), a NIH/3T3 derived clone containing stably integrated Gli1-Luc reporter is used to detect chemical interference of the Shh pathway, by changes in the expression of the firefly Luc gene under the control of the Gli1 transcriptional response element. This cell line was used to screen Tox21 libraries for identifying and prioritizing the potential developmental toxicants that interfere Shh pathway. Conditioned medium-stimulated mode was used to screen for chemicals inhibiting Shh signaling.
Tox21 Assay Protocol Summary: 3T3 Gli1-Luc cells were dispensed at 2,000 per well in 5uL of culture medium into white solid bottom 1536-well plates (Greiner Bio-One, Monroe, NC) using a Multidrop Combi (Thermo Scientific, Waltham, MA) dispenser. The assay plates were incubated at 37 C and 5% CO2 for 4hr, and then 23nL of compounds dissolved in DMSO and positive control were transferred using a Pintool station (Wako, San Diego, CA). The compound transfer was followed by the addition of 1ul conditioned medium or assay buffer using two separate tips of Flying Reagent Dispenser (FRD, Aurora Discovery, San Diego, CA). The assay plates were incubated at 37C and 5% CO2 for 24hr. For luciferase read, 4uL of Amplite Luciferase reporter gene assay reagent (AAT Bioquest, Inc. Sunnyvale, CA) was added to each well of the assay plates using FRD and incubated at room temperature for 30min. The luminescence signal was measured using a ViewLux plate reader (Perkin Elmer, Shelton, CT).
(In qHTS, concentration-response curves come from the screen itself.)
With `O=C1CCCc2ccccc21`, the “activity change, negative = inhibition” value is 24.6%.

As for `CCCCNc1cc(C(=O)O)cc(S(N)(=O)=O)c1Oc1ccccc1`, the “activity change, negative = inhibition” value was 10.7% [at 42.5 µM].

On to `O=C1N(c2ccccc2)c2ccccc2C1(Cc1ccncc1)Cc1ccncc1`, for which the “activity change, negative = inhibition” value is -24.8% [at 42.5 µM].

`CCOC(=O)COc1ccc2c(c1)CC(NCC(O)c1cccc(Cl)c1)CC2` (stereo not given): the Potency was 27.5 µM (active).

With `OCCN(CCO)c1ccccc1`, the “activity change, negative = inhibition” value was 2.64%.

For `CC(C)C1=CC2=CC[C@@H]3[C@](C)(CCC[C@@]3(C)C(=O)O)[C@H]2CC1`, the “activity change, negative = inhibition” value was 0%.

As to `CCOc1ccc(NC(N)=O)cc1`, the “activity change, negative = inhibition” value is 22.4%.

As for `CC(=O)N(CC(O)CN(C(C)=O)c1c(I)c(C(=O)NCC(O)CO)c(I)c(C(=O)NCC(O)CO)c1I)c1c(I)c(C(=O)NCC(O)CO)c(I)c(C(=O)NCC(O)CO)c1I` (stereo not given), the “activity change, negative = inhibition” value was 10.9% [at 42.5 µM].

As for `FC(F)(F)C(Cl)(Cl)Cl`, the “activity change, negative = inhibition” value was 15.4%.

Turning to `CCOC(=O)NCCC[Si](OCC)(OCC)OCC`, the “activity change, negative = inhibition” value is -2.48%.

Regarding `O=C(O)[C@@H](O)[C@H](O)[C@H](O)[C@@H](O)C(=O)O`, the “activity change, negative = inhibition” value is -27.7% [at 42.5 µM].

On to `C=Cc1ccccc1`, for which the “activity change, negative = inhibition” value was 10.5%.

Turning to `C[C@@H]1CN(c2c(F)c(F)c3c(=O)c(C(=O)O)cn(C4CC4)c3c2F)C[C@H](C)N1`, the activity change, negative = inhibition was 7.04% [at 19 µM].

Turning to `CCOc1ccc2nc(N)sc2c1`, the “activity change, negative = inhibition” value is 0.343%.

For `CC/C=C\CCOC(=O)CCCCC`, the “activity change, negative = inhibition” value is 62.3%.

With `C/C(=N\O)[C@@H](C)NCC(C)(C)CN[C@H](C)/C(C)=N/O`, the “activity change, negative = inhibition” value is -2.17% [at 42.5 µM].

On to `O=C1CCC(C2CCCCC2)CC1`, for which the “activity change, negative = inhibition” value was 0%.

Consider `COC(=O)c1ccc2cc(C(=O)OC)ccc2c1`, for which the Potency is 9.93 µM (active).

For the compound `NS(=O)(=O)c1cc(-c2nn[nH]n2)c(NCc2cccs2)cc1Cl`, the “activity change, negative = inhibition” value is -15.9% [at 42.5 µM].

For `CC(C)O`, the Potency was 29.3 µM (active).

For `CC(CNC1CCCCC1)OC(=O)c1ccccc1` (stereo not given), the “activity change, negative = inhibition” value was -3.17% [at 42.5 µM].

Regarding `O=C(C(Cl)Cl)N1CCOC12CCCCC2`, the “activity change, negative = inhibition” value is -27.9%.

Take `CCCCCCn1c(=O)c2c(ncn2C)n(C)c1=O`: the “activity change, negative = inhibition” value is -9.75% [at 42.5 µM].

For `N#CSCC(=O)O`, the “activity change, negative = inhibition” value was 22.9% [at 42.5 µM].

`CC(C)NC[C@@H](O)COc1cccc2ccccc12`: the “activity change, negative = inhibition” value was -2.32% [at 42.5 µM].

Regarding `C1CCOC1`, the “activity change, negative = inhibition” value was 12.6%.

As to `CCNCCO`, the “activity change, negative = inhibition” value was 0%.

Regarding `NC(=O)NS(=O)(=O)c1ccc(Cl)cc1`, the “activity change, negative = inhibition” value was 1.43% [at 42.5 µM].

With `CC(C)(C)c1ccc(OC(=O)c2ccccc2O)cc1`, the “activity change, negative = inhibition” value was 7.45%.

On to `Cc1ccc(C)c(N)c1`, for which the “activity change, negative = inhibition” value was 17.6%.

Turning to `CC(C)OC(C)C`, the “activity change, negative = inhibition” value was 25%.

On to `CN1CCN(C2=Nc3ccccc3Oc3ccc(Cl)cc32)CC1`, for which the Potency is 6.68 µM (active).

Take `CN(C)C(=O)NC1(c2ccccc2)CCN(CCC[C@]2(c3ccc(Cl)c(Cl)c3)CCCN(C(=O)c3ccccc3)C2)CC1`: the activity change, negative = inhibition was -22.9% [at 19 µM].

For `CN1CCN(c2c(F)cc3c(=O)c(C(=O)O)cn(CCF)c3c2F)CC1`, the “activity change, negative = inhibition” value was 31.3% [at 42.5 µM].

As to `Cc1c(C(=O)NCCO)[n+](=O)c2ccccc2n1[O-]`, the “activity change, negative = inhibition” value was -1.81% [at 42.5 µM].

With `c1ccc(CN(CC2=NCCN2)c2ccccc2)cc1`, the “activity change, negative = inhibition” value is -14% [at 42.5 µM].

For `Cc1ccc(C=O)s1`, the Potency is 48.6 µM (active).

With `CC(C)C(=O)OC/C=C/c1ccccc1`, the “activity change, negative = inhibition” value is 0.304%.

`CCCCCCCCOC(=O)CCCCCCCCC(=O)OCCCCCCCC`: the “activity change, negative = inhibition” value is -0.401%.

For the compound `O=C(O)c1cccc(Cl)c1Cl`, the “activity change, negative = inhibition” value was 18.6%.

The values are drawn from PubChem BioAssay (Tox21).
